Screening data (PubChem)
Only some compounds are listed: those with a hit (about 6.5% of all), similar ones and a draw of the others.
Vaccinia mCherry = inhibitors of vaccinia virus infection (mCherry reporter signal); Vaccinia virus mCherry reporter infection, fluorescence; Potency, µM (titrated, usually from 36.5 µM), most hits filed as inhibitors; 310,000 compounds, 0.63% hits; calls by dose curve; tested in A549 cells; further: nearly all actives have a fitted effect of over 35% in size
HCMV inh = human cytomegalovirus inhibition; activity change, negative = inhibition, % at 57.5 µM; HFF cells, HCMV-luciferase reporter, 72 h; hits give low values; 410,000 compounds, 4.5% hits; in the data active means activity change below about -60%; inconclusive means no clear call, values can overlap the other calls; inactive means above about -39%
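Luciferase read-out from HCMV-luciferase-infected HFFs (MOI 1 PFU/cell) 72 h post infection at 37C; compounds added after 16 h cell attachment; activity normalized between buffer-only basal and Salinomycin (10uM) inhibitor controls.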
MARV entry inh = blocks Marburg virus binding to or entry into cells; AID 540276; Marburg virus pseudotyped entry inhibition, cell reporter; Potency, µM (series often up to 37.8 µM), hits mostly inhibitors; 300,000 compounds, 1.8% hits; calls by dose curve; tested in HEK293 cells
Lassa entry inh = inhibitors of Lassa virus binding or cell entry; Potency, µM (top dose mostly 37.9 µM), actives largely listed as inhibitors; 300,000 compounds, 1.2% hits; Lassa virus pseudotype entry inhibition, cell reporter; calls by dose curve; tested in HEK293 cells; further: nearly all actives have a fitted effect of over 50% in size
Vaccinia Venus = inhibitors of vaccinia virus (Venus reporter); 330,000 compounds, 0.46% hits; Potency, µM (series often up to 36.5 µM), actives largely listed as inhibitors; Vaccinia virus Venus reporter expression, fluorescence; calls by dose curve; tested in A549 cells; further: nearly all actives have a fitted effect of over 30% in size
FMDV inh = blocks foot and mouth disease virus; FMDV antiviral cell-based qHTS; Potency, µM (titrated, usually from 57.9 µM), most hits filed as inhibitors; 410,000 compounds, 1.2% hits; AID 1159524; calls by dose curve; tested in HEK293T cells; further: read-out not given here; nearly all actives have a fitted effect of over 45% in size
Each line names hits and unclear results; the compound was inactive in the other large screens.

Cc1ccn2c(=O)cc(COc3ccc(NC(=O)COc4ccccc4)cc3)nc2c1	none (no result: MARV entry inh)
O=C(Nc1c(C(=O)c2ccccc2)oc2ccccc12)c1cc(-c2ccccc2O)n[nH]1	Vaccinia mCherry inconclusive, MARV entry inh inconclusive, Vaccinia Venus inconclusive
O=C(Cc1ccc(F)cc1)NC(Cc1c[nH]c2ccccc12)C(=O)O (centres undefined)	HCMV inh -62
C=CCn1cc(C(=O)NCCOC)c(=O)c2cc(S(=O)(=O)N(CC)CC)ccc21	Lassa entry inh 11.6µM (no result: Vaccinia mCherry, Vaccinia Venus)
COc1ccc(CNC(=O)c2cnc(N3CCOCC3)c3ccccc23)cc1	HCMV inh -109.3 (no result: MARV entry inh)
N#Cc1c(NC(=O)CSc2nc(N)cc(=O)[nH]2)sc2c1CCCC2	MARV entry inh 10µM, Lassa entry inh inconclusive, FMDV inh inconclusive
COc1ccc(/C=C/C(=O)NC(=S)Nc2cc3oc4ccccc4c3cc2OC)cc1	none
O=C(NCc1cccc(Cl)c1)c1cnc(N2CCOCC2)c2ccccc12	none (no result: MARV entry inh)
O=C(NCC(NS(=O)(=O)OCC(Cl)(Cl)Cl)c1ccccc1)C(F)(F)F (centres undefined)	HCMV inh -74.5, Vaccinia Venus inconclusive (no result: MARV entry inh, Lassa entry inh)
COc1ccc(CCNC(=S)Nc2cccc3ccccc23)cc1	none
COc1ccccc1C(=O)Nc1ccc(S(=O)(=O)NC2=NCCCCC2)cc1	HCMV inh -60.3
Cc1nnc(NC(=O)c2nn(CC(C)C)c(=O)c3ccccc23)s1	none
O=C(c1cc(-c2ccccc2)n[nH]1)N1CCc2c([nH]c3ccccc23)C1c1ccccn1 (centres undefined)	Vaccinia mCherry inconclusive, MARV entry inh 5.6µM, Lassa entry inh inconclusive, Vaccinia Venus inconclusive
CCC(c1nnnn1Cc1ccccc1)N(Cc1ccco1)Cc1cc2cc(OC)ccc2[nH]c1=O (centres undefined)	Lassa entry inh inconclusive, FMDV inh inconclusive (no result: Vaccinia mCherry)
COc1ccc(/C=N/NC(=O)c2cc3c(OC)ccc(OC)c3[nH]2)cc1O	Vaccinia mCherry 7.08µM, HCMV inh inconclusive, MARV entry inh inconclusive, Lassa entry inh inconclusive, Vaccinia Venus inconclusive
CCCc1cc(=O)[nH]c(/N=C(\N)Nc2ccccc2)n1	none (no result: Vaccinia mCherry, Vaccinia Venus)
O=C(Nc1ccc(OC(F)(F)F)cc1)C1CCN(S(=O)(=O)c2cccs2)CC1	Vaccinia mCherry inconclusive, HCMV inh -88, Vaccinia Venus inconclusive, FMDV inh inconclusive
COc1ccc(Cc2[nH]n3c(=O)cc(C)nc3c2-c2ccccc2)cc1	MARV entry inh inconclusive
CCOC(=O)NN=C1C[C@@H](O)[C@@H](O)[C@@H]2[C@H]3C(=O)N(C4CCCCC4)C(=O)[C@@H]3CC[C@@H]12	none (no result: Vaccinia mCherry, HCMV inh, Vaccinia Venus, FMDV inh)
Cc1cccc(OCCC(=O)Nc2ccc(C)c(S(=O)(=O)N3CCCCC3)c2)c1	Vaccinia mCherry inconclusive, HCMV inh -64, MARV entry inh inconclusive, Lassa entry inh inconclusive, Vaccinia Venus inconclusive
CCOC(=O)c1cccn1C1C(=O)N(Cc2ccc3c(C)cc(=O)oc3c2)c2ccc(Cl)cc21 (centres undefined)	none (no result: Vaccinia mCherry, MARV entry inh, Lassa entry inh, Vaccinia Venus, FMDV inh)
CC1=C(C(=O)c2ccccc2)C(c2ccc(OC(F)F)cc2)NC(=S)N1 (centres undefined)	MARV entry inh 4µM, Lassa entry inh inconclusive, Vaccinia Venus inconclusive, FMDV inh inconclusive
COc1ccc(Cl)cc1NC(=O)CSc1cn(CC(=O)N2CCCCC2)c2ccccc12	HCMV inh -72, FMDV inh inconclusive (no result: MARV entry inh)
CCOC(=O)CSc1nnc(COc2ccc3ccccc3c2)o1	none
COc1ccc(CCNC(=O)/C=C\c2ccccc2)cc1OC	HCMV inh inconclusive
CC1CCN(C(=O)Cn2cc(SCC(=O)NCc3ccc(F)cc3)c3ccccc32)CC1	HCMV inh inconclusive (no result: MARV entry inh)
CCOC(=O)c1ccc(NC(=O)C(C)Sc2nc(=O)cc(N)n2CCc2ccccc2)cc1 (centres undefined)	MARV entry inh 5µM
Cc1ccc(NC(=O)CCCn2c3ccccc3c(=O)c3cc(C)ccc32)c(Br)c1	HCMV inh inconclusive, Lassa entry inh 2.8µM (no result: MARV entry inh)
Cc1cccc(S(=O)(=O)N(C)C[C@H]2OCc3cn(nn3)CCCC(=O)N([C@H](C)CO)C[C@@H]2C)c1	none (no result: MARV entry inh, Lassa entry inh)
COc1ccc(N2CCN(C(=O)C3CCCN(S(=O)(=O)c4ccc5c(c4)oc(=O)n5C)C3)CC2)cc1 (centres undefined)	FMDV inh inconclusive
CCc1ccc(CCC(=O)Nc2ccc(C(=O)O)cc2)o1	HCMV inh active (no result: Vaccinia mCherry, MARV entry inh, Lassa entry inh, Vaccinia Venus)
N#Cc1c(N)n(CCc2ccc(F)cc2)c2nc3ccccc3nc12	HCMV inh -69 (no result: Vaccinia mCherry)
O=C(c1ccoc1)N1CCN(c2cc(-c3ccccc3)nc3cc(-c4ccc(Br)cc4)nn23)CC1	HCMV inh -63.0, FMDV inh 22.4µM (no result: MARV entry inh, Lassa entry inh)
Cc1ccc(SCC(=O)Nc2cccc(-c3nnc(-c4ccco4)o3)c2)cc1	HCMV inh -99, Vaccinia Venus inconclusive (no result: Vaccinia mCherry)
